Screens as filed in PubChem BioAssay.
Tb PYK inh: inhibitors of Trypanosoma brucei pyruvate kinase | Q57TT1 | TbPYK enzyme, Kinase-Glo Plus ATP luminescence, 45 min | Potency, µM (doses to about 76.8 µM), for inactives: at the top dose activity, negative = inhibition, hits mostly inhibitors | actives 0.12% (n = 410,000) | AID 624173; note: potency is the fitted concentration of half-maximal effect; % is set by controls: 0 for no effect and ±100 for the full control effect; nearly all actives have a fitted effect of over 50% in size
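Enzyme and substrate buffer are dispensed first and compound is pin-transferred. ADP at 130 uM final then starts the reaction, which runs 45 min at room temperature. Detection reagent is added for 10 min before luminescence is imaged.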
Sm TGR block: blocks Schistosoma mansoni thioredoxin glutathione reductase | Q962Y6 | AID 485364 | Potency, µM (doses to about 114 µM), for inactives: at the highest dose activity change, negative = inhibition, hits mostly inhibitors | purified TGR, DTNB reduction, TNB absorbance 405 nm | actives 3% (n = 360,000); note: potency is the fitted concentration of half-maximal effect; % is set by controls: 0 for no effect and ±100 for the full control effect; nearly all actives have a fitted effect of over 60% in size
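Kinetic colorimetric format: TGR-catalysed, NADPH-driven DTNB reduction monitored via TNB absorbance. Enzyme dispensed at 20 nM; compound exposure 15 min at room temperature before reaction start.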
Shiga inhibitor: blocks Shiga toxin action in Vero cells | Vero cells, Shiga toxin protein synthesis inhibition reporter | inhibition, % at 38.7 µM | actives 9.2% (n = 290,000); in the data active = inhibition mostly above about 28%, no sharp cut-off; inactive = mostly below about 43%; note: 0% is about no effect
FBPA Giardia inh: blocks Giardia fructose-bisphosphate aldolase activity | Potency, µM (doses to about 59.6 µM), for the others: top-dose activity, negative = inhibition, actives largely listed as inhibitors | actives 0.71% (n = 290,000) | purified Giardia FBPA; note: potency is the fitted concentration of half-maximal effect; % is set by controls: 0 for no effect and ±100 for the full control effect; nearly all actives have a fitted effect of over 55% in size
Target sequence (A8B2U2 whole entry, looked up): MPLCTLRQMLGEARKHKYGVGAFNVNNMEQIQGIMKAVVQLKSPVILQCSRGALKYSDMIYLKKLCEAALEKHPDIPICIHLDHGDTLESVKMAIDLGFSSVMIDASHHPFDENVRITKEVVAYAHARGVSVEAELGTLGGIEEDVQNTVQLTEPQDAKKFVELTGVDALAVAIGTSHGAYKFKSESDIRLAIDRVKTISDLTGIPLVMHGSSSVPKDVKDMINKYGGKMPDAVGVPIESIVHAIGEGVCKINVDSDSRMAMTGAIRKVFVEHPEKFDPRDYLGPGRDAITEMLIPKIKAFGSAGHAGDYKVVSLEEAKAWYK
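Giardia FBPA (40 nM reagent) was preincubated 10 min at RT with compound (up to 57.5 uM final), then substrate plus GAPDH/TPI/NAD/arsenate coupling system with diaphorase/resazurin was added; resorufin fluorescence (525/598 nm) was read after 20 min.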
LmPK inhibitor: inhibitors of Leishmania mexicana pyruvate kinase; Q27686; purified LmPK, Kinase-Glo ATP luminescence, 1 h; Potency, µM (highest dose often 57.5 µM), for the others: at the top dose activity change, negative = inhibition, actives largely listed as inhibitors; actives 0.37% (n = 290,000); AID 1721; note: potency is the fitted concentration of half-maximal effect; % is set by controls: 0 for no effect and ±100 for the full control effect
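ATP generated from ADP (0.1 mM) and PEP (0.5 mM) by 0.1 nM LmPK over 1 h at room temperature (pH 7.2 imidazole buffer) was detected by coupled luciferase luminescence. Values were normalized to uninhibited and no-enzyme wells.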
Cycloheximide cs: counter-screen for Shiga toxin inhibitors: cycloheximide protein synthesis inhibition | cell reporter, cycloheximide protein synthesis inhibition counterscreen | max response, % | actives 12% (n = 300,000); in the data active = max response mostly above about 13%, no sharp cut-off; inactive = mostly below about 14%; note: read at 38.3 µM for the half of the compounds with a filed dose; 0% is about no effect
Active calls of the source: *; ? = inconclusive; · = no result given; [ ] = remark or other dose. The sample as a whole holds a higher share of hits than the screen did. Unless noted, calls come from the whole dose curve; as a rule, active = well fitted curve in the direction sought with a large enough effect; inconclusive = small, poorly fitted or top-dose-only effect, or another doubt; inactive = no such curve, though single readings can be large; an effect the other way counts as inactive or inconclusive.

SMILES	Tb PYK inh	Sm TGR block	Shiga inhibitor	FBPA Giardia inh	LmPK inhibitor	Cycloheximide cs
Cc1ccc(S(=O)(=O)N(C)CC(=O)O/N=C(\N)c2ccccn2)cc1	-8.9%	5.1%	-13.5	7.1%	-0.7%	-2.0
CCn1nnnc1SCC(=O)Nc1nnc(C(C)C)s1	-2.9%	5.7%	17.9	?	0.2%	11.4
Cc1ccc(C)c(NC(=O)Cn2c(=O)n(CC(=O)NCCc3ccccc3)c(=O)c3ccccc32)c1	0.2%	3.8%	·	·	·	·
CCOc1cc(C(=O)Nc2ccc3c(c2)OCO3)ccc1OC(F)F	0.0%	5.3%	52.1	-14.6%	3.5%	23.0*
COc1ccc(-c2cn3nc(SCC(=O)NC4CCCCC4)ccc3n2)cc1	-4.0%	-12.2%	94.6*	1.3%	7.9%	49.9*
COc1ccc2oc(=O)c(-c3csc(Nc4ccc(O)cc4)n3)cc2c1	-8.2%	-7.1%	84.5*	-5.8%	1.8%	46.0*
CCOC(=O)c1ccc2c(c1)C1C=CCC1C(C(=O)O)N2 (configuration not stated)	·	7.94µM*	-9.2	?	-1.8%	-2.1
COc1ccc(-c2nc(CS(=O)CC(=O)NC3CCCC3)c(C)o2)cc1OC (configuration not stated)	-4.2%	20µM*	11.9	·	2.2%	12.3
COCCn1c(SCC(=O)c2ccccc2)nc2c(c1=O)SCC2	-5.2%	-5.4%	-25.4	6.5%	0.7%[11.5 µM]	-2.2
O=C(Oc1ccc2cc(Br)ccc2c1)N1CCCCCC1	·	4.8%	58.1*	2.4%	-0.1%	48.4*
CCOC(=O)c1ccc(COC(=O)c2nonc2N)cc1	-4.0%	-27.3%	3.3	7.3%	-2.9%	21.6*
Cc1noc(C)c1S(=O)(=O)N(CC(=O)NCCc1ccc(Cl)cc1)c1ccc(C(C)C)cc1	4.0%	-1.5%	·	·	·	·
COc1ccccc1N1CCN(C(=O)c2c(C)oc3ncn(C)c(=O)c23)CC1	0.3%	-0.2%	·	·	·	·
O=C1CC(N2C(=O)/C(=C/C=C/c3ccccc3)SC2=S)C(=O)N1c1ccccc1 (configuration not stated)	-11.6%	-6.2%	18.4	-2.8%	-2.1%	-5.9
CCN(C(=O)COC(=O)CCC(=O)c1ccc(Cl)cc1)c1c(N)n(Cc2ccccc2)c(=O)[nH]c1=O	-3.8%	·	·	·	·	·
COc1ccc2c(c1)CC(NC(=O)Nc1c(C)cc(C)cc1C)CO2 (configuration not stated)	-7.0%	3.7%	·	·	·	·
CCc1ccc(Nc2nnc(SCC(=O)Nc3cccnc3Cl)s2)cc1	4.1%	-1.7%	30.2*	-9.2%	0.8%	19.9*
COc1ccc(OC2CCN(S(=O)(=O)c3cccc(F)c3)CC2)cc1	-8.0%	-1.6%	81.2*	-2.3%	3.2%	36.5*
Cc1ccc(CC(=O)O/N=C(\N)c2ccccn2)cc1	-4.8%	-8.5%	83.7*	·	-3.4%	81.9*
CC1CCCCC1NC(=O)CNC(=O)c1ccco1 (configuration not stated)	9.7%	-0.8%	·	·	·	·
O=c1c(O)c(-c2ccc(O)cc2)oc2ccc(O)cc12	·	·	·	8.3%	·	·
CCC(C)n1c(=N)c(S(=O)(=O)c2ccc(C)cc2)cc2c(=O)n3cc(C)ccc3nc21 (configuration not stated)	-9.0%	16.5%	·	·	·	·
O=[N+]([O-])c1ccc(NC(=S)NCCc2ccc(F)cc2)cc1	-21.3%	-24.0%	13.0	-3.6%	-0.2%	3.0
c1ccc(Cn2nnc(-c3ccccc3)n2)cc1	7.3%	0.0%	94.2*	1.5%	2.5%	35.3*
CCN(CC)C(=O)c1sc2c(c1C)c(=O)n(CCc1ccccc1)c(=O)n2Cc1ccc(C)cc1	2.4%	6.3%	·	·	·	·
SMILES	Tb PYK inh	Sm TGR block	Shiga inhibitor	FBPA Giardia inh	LmPK inhibitor	Cycloheximide cs
O=C(NCCc1ccccc1)c1c[nH]c2c(F)cccc2c1=O	2.1%	-11.7%	28.6*	0.2%	-3.3%	23.2*
COc1ccccc1NC(=O)COC(=O)/C=C/c1ccc2c(c1)OCO2	0.8%	-0.8%	83.7*	0.6%	6.1%	52.0*
CC(C)(C)NC(=O)[C@H]1CN(Cc2cccnc2)CCN1C[C@@H](O)C[C@@H](Cc1ccccc1)C(=O)N[C@H]1c2ccccc2C[C@H]1O	-5.0%	·	-9.5	-8.2%	·	-4.3
CCC1CCC(C(=O)NC(C(=O)Nc2ccc3c(c2)OCCO3)C(C)C)CC1 (configuration not stated)	2.3%	-23.3%	50.2	8.0%	0.5%	23.4
CC(C)(C)c1ccc(C(=O)NC2=NC(c3cccc(F)c3)CC(=O)N2)cc1 (configuration not stated)	3.2%	8.8%	·	·	·	·
CC(=O)c1ccc2c(c1)C1C=CCC1C(c1cc3c(cc1Br)OCO3)N2 (configuration not stated)	-3.5%	-29.9%	·	·	·	·
O=c1oc2ccccc2c(O)c1C(c1ccccn1)c1c(O)c2ccccc2oc1=O	-2.6%	-4.2%	14.0	?	11.9%	2.2
